# In PubChem BioAssay AID618 (Sanford-Burnham Center for Chemical Genomics, 2007):
# Out of some 87,000 compounds screened, about 540 (0.62%) were called active. How the calls were made is not given here. The entries come from a sample that favours actives as a whole. Results with a measured potency or affinity are listed apart.
# Assay: MT1-MMP gene expression reporter suppression – cell-based, luciferase reporter, luminescence (AID 618);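 further: actives suppress MT1-MMP promoter-driven transcription so potencies describe inhibitors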
# Conditions: MT1-MMP promoter luciferase reporter cells
row,SMILES,outcome
1,O=Cc1ccccc1OCCOc1ccccc1C=O,inactive
2,O=C(CCN1C(=O)COc2ccccc21)NCc1cccnc1,inactive
3,COc1cccc(Oc2nnnn2-c2ccccc2)c1,inactive
4,CN1C=CC(=C2C(=O)c3ccccc3C2=O)C=C1,inactive
5,CNc1nnc(-c2cccc(N(C)C)c2)s1,inactive
6,O=C(Nc1ccccc1)c1ccc2c(c1)OCCO2,inactive
7,COc1ccc(C(=O)Nc2c(F)c(F)c(F)c(F)c2F)c(OC)c1,inactive
8,CCCCN1CC(C(=O)NCc2ccc(C)cc2)CC1=O (centres undefined),inactive
9,Nc1nc(-c2ccccc2)cs1,inactive
10,Cc1cccc(-n2ncc3c(NC(C)C)ncnc32)c1,inactive
11,COCCCNS(=O)(=O)c1ccc2c(c1)CCN2C(C)=O,inactive
12,COc1ccc(C(=O)Nn2c(SCC(=O)NC3CCCC3)nc3ccccc3c2=O)cc1,inactive
13,Cc1cc(C)n(Cc2ccccc2F)c(=O)c1C#N,inactive
14,CCCCN(CCCNC(=O)C1CCN(S(=O)(=O)N2CCOCC2)CC1)Cc1ccccc1,inactive
15,Cc1nc2ccccc2nc1N1CCC(C)CC1,inactive
16,Cc1ccccc1C(=O)N1CCC(C(=O)Nc2ccc3c(c2)OCCO3)CC1,inactive
17,Cc1cc(C(=O)CSc2nnnn2-c2ccccc2)c(C)n1CC1CCCO1 (centres undefined),inactive
18,CCCOc1ccc(-c2nnc(-c3ccncc3)o2)cc1,inactive
19,CCOc1ccc(NC(=O)CSc2nnc(Cn3c(=O)sc4ccccc43)n2C)cc1,inactive
20,O=C1/C(=C\Nc2ccc(OC(F)(F)F)cc2)CCN1c1ncccn1,inactive
21,CCN(CC)S(=O)(=O)c1ccc(NC(=O)CN(c2ccc(OC)cc2OC)S(C)(=O)=O)cc1,inactive
22,COc1cccc(-c2nc(-c3ccccn3)no2)c1OC,inactive
23,CCNC1=C(Cl)C(=O)c2ccccc2C1=O,inactive
24,c1ccc2oc(SCc3cn4ccccc4n3)nc2c1,inactive
25,CN(C1=NC(=O)C(CC(=O)Nc2ccc(Br)cc2)S1)c1ccc(O)cc1 (centres undefined),inactive

row,SMILES,outcome
1,O=C(CNC(=O)C1CCCCC1)NCCCO,inactive
2,Cc1ccc(S(=O)(=O)NC2=NCN(C3CCCCC3)CN2)cc1,inactive
3,Cn1c(/C=C/c2ccc([N+](=O)[O-])o2)nc2ccccc2c1=O,active
4,N#Cc1c(/N=C/c2ccc(Br)s2)sc2c1CCC2,inactive
5,CCOc1ccc(NC(=O)CCN2CCN(c3ccccc3F)CC2)cc1,inactive
6,CC1=C(C(=O)OCc2ccccc2)C(c2ccc3ccccc3c2)NC(=O)N1CCCCCC(=O)O (centres undefined),inactive
7,Cc1cc(NC(=O)COC(=O)c2n[nH]c3ccccc23)no1,inactive
8,COCCn1c(C)cc(C(=O)CSc2nncn2-c2ccccc2)c1C,inactive
9,Cc1c(C(=O)Nc2ccccn2)oc2ccccc12,inactive
10,CC(C)NC(=O)c1ccccc1NC(=O)CN(c1ccc2c(c1)OCO2)S(C)(=O)=O,inactive
11,Cc1cccc(CS(=O)(=O)Cc2ccc(C(=O)O)o2)c1,inactive
12,O=c1[nH]nc(Cc2ccc(Cl)cc2)c2ccccc12,inactive
13,CCN(CC)CC(O)COc1ccccc1C(=O)CCc1ccccc1 (centres undefined),inactive
14,COc1cccc(NS(=O)(=O)c2ccc3[nH]cc(C(=O)NC4CC4)c(=O)c3c2)c1,inactive
15,Cc1ccc(C(=O)N2CCN(c3cccc(Cl)c3)CC2)cc1C,inactive
16,CC1=CC(=C2C(=O)c3ccccc3C2=O)C=C(C)N1C,inactive
17,CCOC(=O)c1[nH]c(C)c(C(=O)Nc2ccc(Cl)cc2)c1C,inactive
18,COc1ccc(-c2cn3c(n2)CCC3)cc1,inactive
19,Cc1cc(C(=O)NCCCN2CCN(C3CCCCC3)CC2)n(-c2ccccc2)n1,inactive
20,COc1ccc(-n2ncc3c(NCc4ccco4)ncnc32)cc1,inactive
21,COc1cccc(C(=O)Cn2c(=N)n(C)c3ccccc32)c1,active
22,CCSc1nnc(-c2ccc(S(=O)(=O)N3CCOCC3)cc2)n1CC1CCCO1 (centres undefined),inactive
23,CN1/C(=C\C(=O)COC(=O)CN2C(=O)C3CC=CCC3C2=O)C(C)(C)c2ccccc21 (centres undefined),inactive
24,Nc1ccnc(C(F)(F)F)c1C(=O)c1ccccc1,inactive
25,Cc1cc(C)nc(N2CCCC(C(=O)Nc3ccc4c(c3)OCCO4)C2)n1 (centres undefined),inactive

row,SMILES,outcome
1,CCCOc1ccccc1C1CC(=O)Nc2cc3c(cc21)OCCO3 (centres undefined),inactive
2,CC(C)c1nnc(NC(=O)c2sc3ccccc3c2Cl)s1,inactive
3,CC1=C(C#N)C(c2cccnc2)C2=C(CC(c3ccc(Cl)cc3)CC2=O)N1 (centres undefined),inactive
4,CC(=NCCCn1ccnc1)C1=C(O)c2ccccc2C1=O,inactive
5,COc1ccccc1C(=O)N1CCN(c2cccc(C(F)(F)F)c2)CC1,active
6,Cc1cc(C)nc(N2CCN(c3nc(C)nc4c3oc3ccccc34)CC2)n1,inactive
7,O=C(O)c1cccc(NC(=O)C2CCCO2)c1 (centres undefined),inactive
8,O=C(Nc1ccc2c(c1)OCO2)C(c1ccccc1)N1CCN(C(=O)c2ccco2)CC1 (centres undefined),inactive
9,Cn1c(C(=O)N2CCN(Cc3ccccc3)CC2)cc2c(=O)n(C)c3ccccc3c21,inactive
10,COc1ccc(C2NC3=C(CCC3)C3(C#N)C(OC)(OC)N=C(N)C23C#N)cc1 (centres undefined),inactive
11,COc1ccc(C(=O)N2CCN(C(=O)c3cc(OC)c(OC)c(OC)c3)CC2)cc1,inactive
12,Cc1ccc(S(=O)(=O)NCc2cccnc2)s1,inactive
13,CN(CC(=O)NCCN1CCCCCC1)S(=O)(=O)c1cccc2nsnc12,inactive
14,CC(=O)Oc1ccc2oc(C)c(C(=O)N3CCOCC3)c2c1,inactive
15,O=C(Oc1ccc2ccccc2c1)c1ccco1,inactive
16,C=CCn1c(SCC(=C)C)nc2c1c(=O)[nH]c(=O)n2C,inactive
17,CC1(C)N(OCc2ccccc2)C(=O)C(=O)N(OCc2ccccc2)C1(C)C,inactive
18,Cc1ccc(-c2nn3c(C)nnc3s2)cc1NC(=O)C(C)C,inactive
19,Cc1cccn2cc(-c3ccccc3)nc12,inactive
20,COc1cccc(-c2nc(-c3ccccc3)no2)c1,inactive
21,CCOC(=O)CSC1=C(C#N)C(c2ccc(C)o2)CC(=O)N1 (centres undefined),active
22,Brc1cccc(-c2nc(-c3ccncc3)no2)c1,inactive
23,O=C(Nc1nc2ccccc2[nH]1)C1CCCO1 (centres undefined),inactive
24,CCn1nc(C(=O)NC2=NCCS2)c2ccccc2c1=O,inactive
